Shn3 3UTR inh: reduction of Shn3 3'UTR firefly luciferase signal, primary screen, Schnurri-3 inhibitor project, cell-based, Clone20 osteoblasts, set 2; 360,000 compounds, 0.52% hits; inhibition, % at 12.5 µM; Clone20 osteoblast Shn3 3'UTR firefly luciferase, 24 h;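 active means mean inhibition of at least 75% with every replicate also reaching 75%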;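 further: 0% = median of neutral control wells and 100% = pilot-screen positive control compound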
Mdm2 MdmX PPI: inhibitors of human Mdm2-MdmX association, primary screen, cell-based, luminescence, split luciferase, SaOS-2, uHTS. SaOS-2 split-luciferase Mdm2/MdmX complementation. inhibition, % at 8 µM. 330,000 compounds, 3% hits;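 active means inhibition of at least 50% at 8 µM in the primary screen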
Target sequence (O15151 whole entry, looked up): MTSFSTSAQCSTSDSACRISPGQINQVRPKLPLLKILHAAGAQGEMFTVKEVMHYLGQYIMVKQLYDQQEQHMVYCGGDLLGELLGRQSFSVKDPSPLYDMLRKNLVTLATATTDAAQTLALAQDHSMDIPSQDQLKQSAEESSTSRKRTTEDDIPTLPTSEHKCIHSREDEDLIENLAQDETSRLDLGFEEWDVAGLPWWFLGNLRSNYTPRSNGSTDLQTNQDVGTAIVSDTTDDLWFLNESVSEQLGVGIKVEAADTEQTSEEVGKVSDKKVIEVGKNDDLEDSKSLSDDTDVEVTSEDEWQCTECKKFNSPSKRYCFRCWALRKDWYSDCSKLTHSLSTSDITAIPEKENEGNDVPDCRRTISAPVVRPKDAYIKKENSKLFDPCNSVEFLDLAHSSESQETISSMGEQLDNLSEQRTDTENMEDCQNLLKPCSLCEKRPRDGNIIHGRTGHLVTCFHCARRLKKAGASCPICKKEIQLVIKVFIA
Target sequence (Q00987 whole entry, looked up): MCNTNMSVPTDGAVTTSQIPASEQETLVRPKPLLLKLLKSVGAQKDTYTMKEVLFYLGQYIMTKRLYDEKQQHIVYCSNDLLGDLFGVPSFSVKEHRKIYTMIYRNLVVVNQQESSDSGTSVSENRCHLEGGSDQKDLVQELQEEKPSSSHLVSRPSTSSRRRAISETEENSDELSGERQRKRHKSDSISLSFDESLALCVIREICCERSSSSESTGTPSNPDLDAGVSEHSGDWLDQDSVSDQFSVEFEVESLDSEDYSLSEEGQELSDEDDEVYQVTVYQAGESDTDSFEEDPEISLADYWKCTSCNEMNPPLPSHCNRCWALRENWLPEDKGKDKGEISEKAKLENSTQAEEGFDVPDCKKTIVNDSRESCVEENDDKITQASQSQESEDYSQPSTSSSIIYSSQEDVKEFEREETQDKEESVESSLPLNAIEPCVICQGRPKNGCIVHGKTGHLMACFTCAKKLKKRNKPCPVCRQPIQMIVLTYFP
Gli-Sufu antag: Gli-Sufu pathway antagonists, primary screen, luciferase luminescence, Sufu-KO-LIGHT cells, uHTS | Sufu-KO-LIGHT fibroblasts, Gli luciferase reporter luminescence | 340,000 compounds, 0.74% hits | AID 588413, 2011 | inhibition, % at 5 µM;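 active means inhibition above about 55%, limit read from the data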;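 further: 0% = DMSO-treated cells and 100% = wells with medium but no cells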
697 NFkB inh: inhibitors of PMA/ionomycin-induced NF-kB reporter, 697 cells, primary screen, B-cell NF-kB inhibitor project, cell-based, luminescence, uHTS | inhibition, % at 4 µM | 330,000 compounds, 0.33% hits | 697 B-cell NF-kB luciferase reporter, 16 h | AID 435022, 2010; in the data active means inhibition above about 35%
Jurkat NFkB inh: inhibitors of induced NF-kB luciferase reporter, primary screen, TCR NF-kB activation inhibitor project, cell-based, luminescence, uHTS | 330,000 compounds, 0.53% hits | Jurkat, PMA/ionomycin-induced NF-kB luciferase reporter | inhibition, % at 4 µM; in the data active means inhibition above about 50%
Mdm2-MdmX conf: Mdm2-MdmX complex disruptors, retested hits, confirmation, luminescence, single concentration; Mdm2-MdmX binding, luminescent assay; inhibition, % at 8 µM; shares compounds with Mdm2 MdmX PPI; 10,000 compounds, 55% hits; in the data active means inhibition above about 40%
FLuc counter: full-length luciferase signal inhibition, confirmation, counter-screen for Mdm2/MdmX interaction inhibitor project, cell-based, single concentration, SaOS-2; shares compounds with Mdm2 MdmX PPI; SaOS-2 full-length luciferase counterscreen, luminescence; inhibition, % at 8 µM; 6,200 compounds, 77% hits; AID 504607, 2011;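 active means mean inhibition at 8 µM reaching about 37%, which flags the compound as non-specific, limit read from the data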;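 further: p53-null SaOS-2 cells with luciferase driven by a doxycycline-inducible promoter; compound on cells about two nights before reading with doxycycline added after day one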
The depositor's hits bear a star; ? = inconclusive; . = not tested or not shown. Rows were chosen to be rich in hits. Some 3.8% of all compounds tested hit in one or more screens of this group.

SMILES | Shn3 3UTR inh | Mdm2 MdmX PPI | Gli-Sufu antag | 697 NFkB inh | Jurkat NFkB inh | Mdm2-MdmX conf | FLuc counter
COc1ccc2nc(N/C(N)=N/C(=S)Nc3c(C)cccc3C)nc(C)c2c1 | 17.5 | 57.1* | 18.4 | 6.8 | -5.8 | 41.1* | 67.8*
Cc1ccc(-c2c(C#N)c(N)n(-c3ccc(Cl)cc3)c(=O)c2C#N)cc1 | 28.2 | . | . | . | . | . | .
CCOc1cc(/C=N/NC(=O)c2cccnc2)cc(Br)c1OCC(N)=O | -4.7 | 11.9 | -8.4 | 12.0 | 1.8 | . | .
OCC1OC(n2cnc3ncccc32)C(O)C1O (stereo not given) | 1.7 | . | . | . | . | . | .
Cc1noc(C)c1COC(=O)c1csc2c1CCC(C)C2 (stereo not given) | 27.8 | -12.5 | 8.9 | -11.8 | 15.9 | . | .
CCC1CCCCN1CCCNC(=O)c1cc2c(=O)oc3ccc(C)cc3c2s1 (stereo not given) | -12.4 | 53.5* | 27.1 | -10.8 | -17.1 | 2.8 | .
CC(C)(C)c1ccc2cccc(F)c2n1 | 6.5 | . | . | . | . | . | .
NC(=O)N/N=C/c1c(Sc2nnnn2-c2ccccc2)nc2ccccn2c1=O | 3.8 | 62.0* | 16.7 | -44.1 | 22.7 | 50.1* | 23.4
O=[N+]([O-])c1ccc(Oc2cccc(F)c2)c2ccncc12 | 0.5 | 58.0* | 8.2 | 13.9 | -3.4 | 26.5 | .
O=[N+]([O-])c1ccc2c(c1)C(O)n1nc(-c3ccc(Cl)cc3Cl)nc1S2 (stereo not given) | -17.9 | 50.0 | 0.8 | 4.1 | 5.0 | 54.3* | 101.8*
CCCCC(=O)NC(c1ccccc1OC)c1ccc2cccnc2c1O (stereo not given) | 93.9* | 86.6* | 48.4 | -10.9 | 41.5 | 82.8* | 51.9*
O=C(N/N=C/c1ccc(O)cc1)Nc1cccc2nsnc12 | 49.9 | 70.5* | -3.2 | -24.5 | -68.9 | 66.2* | 62.0*
O=C(CNC(=O)c1sc2ccccc2c1Cl)OCc1ccccc1 | 0.3 | 2.4 | -5.3 | 23.2 | -6.1 | . | .
COc1ccc(CNC(=O)CSc2nc(-c3ccccc3)cc(-c3cccs3)c2C#N)cc1 | 65.4 | 63.4* | 12.3 | 4.6 | -1.1 | -3.9 | .
Cc1nc(Nc2cnc(/C=C/c3cc(C(=O)Nc4cccc(C(F)(F)F)c4)ccc3C)cn2)cc(N2CCNCC2)n1 | . | 89.8* | -2.7 | 19.5 | 8.9 | 52.1* | 49.5*
O=C(c1nnsc1S(=O)(=O)c1ccc(Cl)cc1)N1CCOCC1 | 95.2* | 94.9* | 2.8 | -8.0 | 47.1 | 68.2* | 19.3
Cc1ccc(C)c(S(=O)(=O)N2CCN(C(=O)Cc3ccccc3)CC2)c1 | 2.4 | 18.9 | 4.3 | 10.1 | -10.9 | . | .
COc1nc(N(C)C)nc(N(OC)S(=O)(=O)c2ccccc2Cl)n1 | 1.8 | -4.2 | 1.6 | -23.0 | -4.8 | . | .
Cc1ccc(-c2csc3nc[nH]c(=S)c23)cc1 | 5.5 | 9.7 | 2.2 | 6.1 | 1.8 | . | .
CC1CCCCC1NC(=O)C1CCCN(S(=O)(=O)c2ccc(-n3cnnn3)cc2)C1 (stereo not given) | -4.5 | -0.9 | -20.2 | 15.4 | 3.6 | . | .
COc1cccc(N2CC(O)=C(c3nc4ccccc4s3)C2=N)c1 | -9.1 | 69.9* | -20.1 | -187.9 | -32.2 | 56.9* | 111.4*
Cc1ccc(N=c2c([N+](=O)[O-])nn(-c3ccc4c(c3)OCCO4)n2O)c(Cl)c1 | . | 40.4 | . | 6.9 | 29.6 | . | .
Cc1ccc(Sc2nc(-c3ccccc3)nnc2C(F)(F)F)cc1 | 78.5 | 54.0* | 1.1 | 16.0 | 5.5 | 3.6 | .
O=C(CSc1nnc(COc2ccc(Cl)cc2)o1)N(c1ccccc1)C1CCS(=O)(=O)C1 (stereo not given) | 14.0 | . | . | . | . | . | .
C[C@@H]1COC(=O)[C@H](Cc2ccc(F)cc2)C/C=C\C[C@@H](CC(=O)N[C@H](CO)Cc2ccccc2)C(=O)N1 | -5.2 | -20.9 | 4.9 | -2.9 | -1.8 | . | .
SMILES | Shn3 3UTR inh | Mdm2 MdmX PPI | Gli-Sufu antag | 697 NFkB inh | Jurkat NFkB inh | Mdm2-MdmX conf | FLuc counter
CCOC(=O)Cc1ccc(NC(=O)c2ccccc2Br)cc1 | 3.9 | -5.9 | -10.2 | 32.4 | 11.8 | . | .
COC(=O)c1cc(C)sc1NC(=O)CSc1ncccn1 | -4.1 | 13.6 | 4.1 | -23.7 | 0.5 | . | .
O=C(Cn1cc([N+](=O)[O-])ccc1=O)N1CCc2ccccc21 | -4.2 | 7.7 | -28.7 | -12.0 | -2.1 | . | .
O=C(c1ccc(F)cc1)C1CCN(C(=S)Nc2ccc(F)cc2)CC1 | 4.6 | 7.3 | 16.0 | -43.4 | 2.3 | . | .
CN(C)c1ccc(N2CC(C)(C)C2=O)cc1 | -11.0 | -19.4 | -11.4 | 4.9 | -8.9 | . | .
COc1ccccc1C(NC(C)=O)c1cc(Cl)c2cccnc2c1O (stereo not given) | ? | 66.8* | -7.2 | -13.0 | 3.4 | 60.6* | 31.2
O=C(c1cc2nc(-c3ccccc3)cc(C(F)(F)F)n2n1)N1CCOCC1 | -27.2 | 8.4 | -24.4 | 3.4 | -38.4 | . | .
O=C(Nc1cccc(-c2cn3ccccc3n2)c1)c1cccc(Cl)c1 | -2.9 | 74.6* | -37.4 | -42.9 | -19.2 | -7.7 | .
Brc1ccc(/C=N/Nc2ncnc3c2cnn3Cc2ccccc2)cc1 | 26.8 | 95.3* | 4.5 | -16.0 | -10.9 | 48.4* | 68.5*
CCC(C)Sc1cc(-c2nc3ccccn3c2NC2CCCCC2)ccc1OC (stereo not given) | 2.0 | 69.2* | 12.5 | 2.0 | 3.8 | 30.4 | .
O=C(N[C@H](CO)Cc1ccccc1)c1ccco1 | -8.9 | 10.0 | 5.1 | -4.3 | -2.5 | . | .

High-throughput results as filed in PubChem.
